Bioassay records: PubChem BioAssay, several laboratories
PRMT1 FP inh = PRMT1 methyltransferase inhibitors, primary screen, biochemical, fluorescence polarization; Protein arginine N-methyltransferase 1 (Homo sapiens), Q99873; recombinant PRMT1, activity-based probe fluorescence polarization; inhibition, % at 2.79 µM; hit rate 1.3% among 370,000;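 active = inhibition above about 21% made by adding two undisclosed values, limit read from the data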
TLR9-MyD88 block = inhibitors of TLR9-MyD88 association in cells, primary screen, cell-based, CHO, BLA complementation, fluorescence. hit rate 0.21% among 340,000. Toll-like receptor 9 (Homo sapiens) + Myeloid differentiation primary response protein …. CCF4 FRET ratio. inhibition, % at 4.98 µM;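 active = inhibition above the mean over all tested compounds plus 3 SD, cut at about 21% in these data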;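 note: 0% = DMSO only wells and 100% = clavulanate BLA inhibitor control wells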
ABHD5-PLIN5 inh = ABHD5-PLIN5 interaction inhibitors, primary screen, cell lysate, split luciferase complementation, luminescence; Perilipin-5 (Homo sapiens) + 1-acylglycerol-3-phosphate O-acyltransferase ABHD5 (Homo …; Split G. princeps luciferase complementation, 4 h; inhibition, % at 4 µM; hit rate 0.78% among 360,000;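 active = inhibition above the mean inhibition across every tested compound plus 3 SD, cut at about 22% in these data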;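 note: 0% = DMSO only wells and the 100% control is not disclosed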
NOD2-RIPK2 inh = NOD2-RIPK2 binding disruptors in cells, primary screen, fluorescence, CHO cells, BLA complementation; hit rate 0.38% among 360,000; inhibition, % at 4.98 µM; Receptor-interacting serine/threonine-protein kinase 2 (Homo sapiens), O43353; CCF4 ratio; AID 624267, 2012; in the data active = inhibition above about 21%;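 note: 0% = vehicle only and 100% = reference blocker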
Exocytosis inh = LAMP-1 surface exposure blockers, TALL-104 cells – cell-based, flow cytometry, MLPCN library, primary screen | TALL-104 LAMP-1 surface exposure; cells stimulated with thapsigargin and PMA | hit rate 0.66% among 360,000 | inhibition, % at 10 µM;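 active = inhibition above about 55%, limit read from the data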
TLR4 MyD88 comp = inhibitors of TLR4-MyD88 association in cells, primary screen, cell-based, HeLa CL3-4, BLA complementation, FRET ratio; inhibition, % at 8.4 µM; HeLa CL3-4 TLR4/MyD88 BLA complementation; hit rate 0.18% among 200,000; AID 861, 2007; Toll-like receptor 4 (Homo sapiens) + Myeloid differentiation primary response protein …; in the data active = inhibition above about 25%;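 note: 0% = vehicle and 100% = reference inhibitor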
Numbers without * were called inactive; · = no result shown. Hits are enriched below; roughly 2.6% of the tested compounds scored in any of these assays.

SMILES	PRMT1 FP inh	TLR9-MyD88 block	ABHD5-PLIN5 inh	NOD2-RIPK2 inh	Exocytosis inh	TLR4 MyD88 comp
CC(C)OC(=O)C(C(=O)C(F)(F)F)c1cc(NS(=O)(=O)c2ccc3ccccc3c2)c2ccccc2c1O (configuration not stated)	·	-5	41*	14	26	2
COc1cc(C2C3CN(C)CC=C3C(C#N)=C(N)C2(C#N)C#N)ccc1OC(C)C (configuration not stated)	8	-11	5	-7	-1	16
Cc1cccc(C)c1-n1nnnc1-c1nc2cc(Br)ccc2[nH]c1=O	-1	·	5	-18	77*	·
COC(=O)CCC/C=C1/SCC(NC(=O)c2ccccc2)C1=O (configuration not stated)	26*	-9	2	-2	1	3
O=C(c1ccc(F)c(F)c1)N1CCC(Oc2cccnc2)CC1	-8	·	·	·	·	·
Cn1c(SCC(=O)N/N=C/C=C/c2ccco2)nc2ccccc21	24*	-7	9	3	1	-8
Clc1ccc(N=NN2CCOCC2)cc1	2	2	2	0	1	·
O=C(NCc1ccccc1Cl)C1CCCN(c2ncccn2)C1 (configuration not stated)	0	·	·	·	·	·
CN(Cc1ccccc1)C(=O)OCc1cn(Cc2ccc(F)cc2)nn1	-2	·	·	·	·	·
O=C1N[C@@H](Cc2ccccc2)C(=O)N2[C@H]1CSCCS2(=O)=O	-6	·	·	·	·	·
CCN(CC)c1ccc(NC(=O)Nc2ccc(C(C)=O)cc2)cc1	2	1	-6	-2	1	-1
O=c1c2cccc(Cl)c2nc2n1Cc1ccccc1-2	3	-2	-7	-4	-17	·
Clc1ccc(C2=CC(c3ccco3)n3ncnc3N2)cc1 (configuration not stated)	64*	15	6	16	-4	-5
COc1ccc(O)c(/C=C2/SC(=S)N(Cc3ccccc3)C2=O)c1	23*	-10	-22	-4	38	·
COC(=O)C(CC(=O)c1ccc(Br)cc1)n1cccn1 (configuration not stated)	22*	6	16	0	3	·
CCOc1cc(C(=O)Nc2ccc(C)cc2C)ccc1OCC(=O)N1CCCCC1	-2	0	-4	-10	2	8
N#Cc1c(NC(NC(=O)c2ccco2)C(=O)c2ccccc2)sc2c1CCCC2 (configuration not stated)	23*	-13	-14	-8	3	1
NC(=O)CC(NC(=O)c1ccc(Br)cc1)c1ccc(N2CCN(c3ccccn3)CC2)c([N+](=O)[O-])c1 (configuration not stated)	3	-4	-4	3	65*	·
O=C(O)COc1ccc2c(c1)O/C(=C\c1ccco1)C2=O	24*	-8	6	-2	2	·
CCN(CC)c1nc(Nc2ccc([N+](=O)[O-])cc2)nc(N(CC)CC)n1	2	3	-4	-9	107*	·
CC1=NNC(=O)/C1=C\c1cn(-c2ccccc2)nc1-c1ccc(F)cc1	·	0	6	4	66*	3
COC(=O)[C@]12C[C@H](CC(=O)NCCC(C)C)C(=O)N(Cc3ccccc3)C1=C[C@H](C(C)(C)C)O[C@@H]2C	-3	·	·	·	·	·
O=C1OC(c2cccs2)Sc2ccccc21 (configuration not stated)	25*	·	-13	3	-1	·
COC1=CC(=O)c2nc(Cl)ccc2C1=O	3	·	18	-2	86*	·
COc1ccc(C2CC(=O)C(c3cccc(F)c3)=CN2Cc2ccccc2)cc1 (configuration not stated)	1	·	·	·	·	·
CC1=C(C#N)C(=O)NC(=O)/C1=C\c1ccc(-c2cc(C)c(C)cc2[N+](=O)[O-])o1	40*	2	-5	-17	-2	16
